Drawing on PubChem BioAssay (NCATS), this text covers Potency, outcome and max response for 3 compounds.

The nature of assay [1]: P-glycoprotein substrates identified in KB-8-5-11 adenocarcinoma cell line, qHTS therapeutic library screen (AID 1346987). Note: nearly all actives have a fitted effect of over 65% in size. Note: potency is the fitted concentration of half-maximal effect. In outline: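 In this qHTS, P-gp-rich KB-8-5-11 cells received library compounds across a concentration range. Viability was quantified by luminescence after 72 h at 37 degree C.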
Background: qHTS replaces the single test concentration by a dilution series.

Assay [2] deals with Zika virus NS2B-NS3 protease (unlinked complex). Kind of assay: Primary screen GU Rhodamine qHTS for Zika virus inhibitors: Unlinked NS2B-NS3 protease assay (AID 1347159). Note: % is set by controls: 0 for no effect and ±100 for the full control effect; nearly all actives have a fitted effect of over 60% in size. In outline:
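Enzyme 25 nM in Tris-HCl pH 8.0 + 0.01% Tween 20; compounds up to 114 microM, 15 min RT dark; + Rhod110 substrate 1.5 microM; read t0 and 15 min; delta fluorescence → % inhibition → 4-parameter Hill fit.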

Assay [3] has as its system Zika virus NS2B-NS3 protease (linked construct). Put plainly: Primary screen NINDS Rhodamine qHTS for Zika virus inhibitors (AID 1347160). Note: % is set by controls: 0 for no effect and ±100 for the full control effect; nearly all actives have a fitted effect of over 55% in size. In outline: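 Enzyme (25 nM, linked NS2B-NS3) was preincubated 15 min with compound in 10 mM Tris-HCl pH 8.0, 0.01% Tween 20. Rhodamine110 substrate (1.5 microM) was then added and fluorescence read at start and after 15 min.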
Assay [4] is described as follows: Primary qHTS for Huh7 cytotoxicity: counterscreen for inhibitors of MERS-S pseudotyped particle cell entry (AID 1479147; calls by dose curve). To be noted: outcome: dose series up to 57.1 µM unless noted.
Assay [5] is described as follows: Primary qHTS for Vero E6 cytotoxicity: counterscreen for inhibitors of SARS-S pseudo-typed particle cell entry (AID 1479150; calls by dose curve; note: % is set by controls: 0 for no effect and ±100 for the full control effect). The settings on record: outcome: dose series up to 57.1 µM unless noted.
In assay [6] the target is Calcium and integrin-binding protein 1 (Homo sapiens) (UniProt Q99828). Put plainly: Primary qHTS for Identification of Calcium Integrin Binding Protein 1 (CIB1) Competitor (AID 1508620).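 Note: GST tagged CIB1 binding a fluorescein labelled alphaIIb integrin peptide tracer; top concentration of the series differs between compounds; % is set by controls: 0 for no effect and ±100 for the full control effect.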 Put shortly: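 CIB1-GST (1 uM final) and compound incubated 15 min at room temperature before adding FITC-alphaIIb peptide tracer (100 nM final). Competition for binding read by fluorescence polarization (ex 480, em 540) after another 15 min at room temperature.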

In assay [7] the target is Cytochrome P450 2D6 (Homo sapiens) (UniProt P10635). Put plainly: Cytochrome P450 family 2 subfamily D member 6 (CYP2D6) small molecule antagonists: luciferase biochemical (cell-free) qHTS assay (AID 1645840; active = well fitted curve in the direction sought with a large enough effect in the repeat runs; an effect the other way counts as inactive or inconclusive; note: potency is the fitted concentration of half-maximal effect; nearly all actives have a fitted effect of over 55% in size). In outline: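 P450-Glo CYP2D6 system: proluciferin substrate converted by enzyme to luciferin, read by luminescence proportional to activity. Enzyme-substrate mix with compound 10 min at room temperature, then NADPH regeneration 1 h before detection reagent.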

The target in assay [8] is Cytochrome P450 2C9 (Homo sapiens) (UniProt P11712). Kind of assay: Cytochrome P450 family 2 subfamily C member 9 (CYP2C9) small molecule antagonists: luciferase biochemical (cell-free) qHTS assay (AID 1645842; active = well fitted curve in the direction sought with a large enough effect in the repeat runs; an effect the other way counts as inactive or inconclusive; note: potency is the fitted concentration of half-maximal effect; nearly all actives have a fitted effect of over 55% in size). Put shortly: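 P450-Glo CYP2C9 system: proluciferin substrate with enzyme in mix containing 0.4% BSA, 10 min at room temperature, then NADPH regeneration solution added and incubated 1 h at 37C. Detection reagent stopped reaction; luminescence read after 20 min as RLU.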

Assay [9] in a line: Cytotoxicity counterscreen for inhibitors of SARS-CoV-2 cell entry (AID 1645845; calls by dose curve; note: nearly all actives have a fitted effect of over 50% in size). In outline:
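ATP-content luminescence (ATPLite 1step, 15 min RT) read after 48 h compound exposure of Expi293F cells stably expressing human ACE2; normalized to cells-only wells and media-only wells.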
Background: The purpose of a counterscreen is to sort out artefacts and off-target activity.

The nature of assay [10]: Primary qHTS for inhibitors of nuclear receptor binding SET domain protein 2 (NSD2) in an isogenic RCH-ACV NSD2 p.E1099K mutant (9B) (AID 1645876). Note: potency is the fitted concentration of half-maximal effect; nearly all actives have a fitted effect of over 70% in size.
The nature of assay [11]: Primary qHTS for inhibitors of nuclear receptor binding SET domain protein 2 (NSD2) in an RCH-ACV wild type WT cells (2C) (AID 1645877). Note: potency is the fitted concentration of half-maximal effect; nearly all actives have a fitted effect of over 70% in size.
For assay [12], the target named is Luciferin 4-monooxygenase (Photinus pyralis) (UniProt P08659). Put plainly: Primary firefly luciferase (FLuc) qHTS assay for identification of artifact compounds. (AID 1845220).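 Note: plate controls were DMSO vehicle for no effect and no enzyme for full effect; nearly all actives have a fitted effect of over 60% in size.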 To be noted: outcome: dose series up to 54.1 µM unless noted. In outline:
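FLuc 10 nM; luciferin 10 uM; ATP 10 uM; Tris-acetate pH 7.6, Mg-acetate 10 mM; 15 min RT preincubation; 5 min reaction; luminescence.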

The nature of assay [13]: Primary fluorescence-based thiol-reactive (MSTI) qHTS assay for identification of artifact compounds. (AID 1845221).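 Note: thiol-reactive compounds lower the probe fluorescence signal; nearly all actives have a fitted effect of over 65% in size.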 Put shortly:
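qHTS titration of compound; 4 uM MSTI, PBS pH 7.4, 2% DMSO; 1 h RT, dark; fluorescence 525/598 nm; normalized to Acetyl-MSTI and MSTI; 4-parameter Hill fit.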

Assay [14] relates to Nanoluciferase (engineered Oplophorus gracilirostris luciferase). Kind of assay: Primary Nanoluciferase (NLuc) qHTS assay for identification of artifact compounds. (AID 1845222).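 Note: NLuc secreted into diluted conditioned medium of S16 cells; 0% = DMSO and -100% = no enzyme.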 In outline:
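NLuc from S16 cell medium (1:55) plus test compounds, 15 min, room temperature. Luminescence after Nano-Glo (1:100) addition, 5 min.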

Assay [15] can be described thus: Primary redox qHTS assay for identification of artifact compounds. (AID 1845223).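 Note: 0% = DMSO and 100% = reference compound.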 In outline: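 Redox-cycling detection via DTT (250 uM final) oxidation coupled to Amplex Red (25 uM)/HRP (250 mU/mL) in HBSS. 15 min preincubation plus 30 min after DTT, room temperature. Ex/Em 525/598 nm; 4-parameter Hill fit against DMSO and 10 uM DA3003.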
For the next assay, the system named is HEK293. Put plainly: Cytotoxic Profiling of Annotated Libraries Using Quantitative High-Throughput Screening (AID 1296008). For max response: % is set by controls: 0 for no effect and ±100 for the full control effect. Note: nearly all actives have a fitted effect of over 60% in size. Note: potency is the fitted concentration of half-maximal effect. The settings on record: Five cell lines viability, CellTiter-Glo ATP luminescence, 48-72 h; max response: hits give low values. Put shortly: (§1)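 Cytotoxicity was measured as CellTiter-Glo ATP luminescence, read after 10 min at room temperature. Compound treatment of the cells lasted 48 or 72 hr at 37 degrees Celsius in a qHTS format.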
Background: In ATP-based viability assays light output follows the ATP content of the culture.

The subject of a further assay is HaCat. The assay is described as above. The settings on record: Five cell lines viability, CellTiter-Glo ATP luminescence, 48-72 h; max response: hits give low values. In outline: as §1
The next assay concerns NIH3T3. Described as above. The settings on record: Five cell lines viability, CellTiter-Glo ATP luminescence, 48-72 h; max response: hits give low values. In outline: as §1
For a further assay, the system named is CAOV3. Put plainly: Primary qHTS to identify gynecologic anti-cancer compounds using libraries of approved drugs and bioactive compounds (AID 1345084). Note: nearly all actives have a fitted effect of over 55% in size. Note: potency is the fitted concentration of half-maximal effect. The settings on record: Gynecologic cancer cell panel viability, ATPlite luminescence, 48 h; series mostly up to 57.5 µM. Put shortly:
(§2)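 Cells, 1,000 per well, were allowed to settle for 16 h at 37 C before compound addition. Five concentrations were tested for 48 h, and viability was read by ATPlite luminescence after 15 min at room temperature.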

For another assay, the system named is CASKI. The description is as above. To be noted: Gynecologic cancer cell panel viability, ATPlite luminescence, 48 h; series mostly up to 57.5 µM. In outline:
as §2

A further assay has as its system HeLa. Described as above. To be noted: Gynecologic cancer cell panel viability, ATPlite luminescence, 48 h; series mostly up to 57.5 µM. Put shortly:
as §2

A further assay deals with Hek293T. The assay is described as above. The settings on record: Gynecologic cancer cell panel viability, ATPlite luminescence, 48 h, control line for the selectivity index; series mostly up to 57.5 µM. In outline:
as §2

For a further assay, the system named is JEG-3. Described as above. To be noted: Gynecologic cancer cell panel viability, ATPlite luminescence, 48 h; series mostly up to 57.5 µM. In outline:
as §2

The test system of a further assay is OV90. Described as above. To be noted: Gynecologic cancer cell panel viability, ATPlite luminescence, 48 h; series mostly up to 57.5 µM. Put shortly: as §2
The next assay concerns PA-1. The assay is described as above. To be noted: Gynecologic cancer cell panel viability, ATPlite luminescence, 48 h; series mostly up to 57.5 µM. In outline:
as §2

For a further assay, the system named is SKOV3. Described as above. To be noted: Gynecologic cancer cell panel viability, ATPlite luminescence, 48 h; series mostly up to 57.5 µM. Put shortly:
as §2

The subject of a further assay is Tov-21-G. Described as above. To be noted: Gynecologic cancer cell panel viability, ATPlite luminescence, 48 h; series mostly up to 57.5 µM. In outline:
as §2

For another assay, the system named is Tov112D. Described as above. The settings on record: Gynecologic cancer cell panel viability, ATPlite luminescence, 48 h; series mostly up to 57.5 µM. In outline: as §2
Assay [16] has as its target Glutathione peroxidase 1 (Homo sapiens) (UniProt P07203). Kind of assay: Primary qHTS Assay for Inhibitors of Recombinant Selenoprotein Glutathione Peroxidase 1 (GPX1) (AID 1845191). Note: % is set by controls: 0 for no effect and ±100 for the full control effect; nearly all actives have a fitted effect of over 65% in size. Put shortly: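 NADPH consumption tracked by fluorescence at 340/450 nm between t=0 and t=15 min, room temperature. Final mix: 10 nM GPX1, 100 nM glutathione reductase, 1 mM GSH, 0.5 mM NADPH, 0.5 mM cumene hydroperoxide, 0.01% BSA; 30 min compound–enzyme preincubation.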

A further assay has as its system C33A. Put plainly: Primary qHTS to identify gynecologic anti-cancer compounds using libraries of approved drugs and bioactive compounds (AID 1345084). Note: nearly all actives have a fitted effect of over 55% in size. Note: potency is the fitted concentration of half-maximal effect. To be noted: Gynecologic cancer cell panel viability, ATPlite luminescence, 48 h; series mostly up to 57.5 µM. In outline:
as §2

The next assay deals with Es-2. The description is as above. The settings on record: Gynecologic cancer cell panel viability, ATPlite luminescence, 48 h; series mostly up to 57.5 µM. Put shortly: as §2
Assay [17] concerns the target Phospholipid hydroperoxide glutathione peroxidase GPX4 (Homo sapiens) (UniProt P36969). Put plainly: Primary qHTS Assay for Inhibitors of Recombinant Selenoprotein Glutathione Peroxidase 4 (GPX4) (AID 1845192). Note: % is set by controls: 0 for no effect and ±100 for the full control effect; nearly all actives have a fitted effect of over 65% in size. In outline: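 NADPH consumption followed by fluorescence at 340/450 nm, t=0 and after 15 min at room temperature. Reaction started with cumene hydroperoxide (0.5 mM final) after 30 min compound–GPX4 preincubation; final 200 nM GPX4, 100 nM GR, 1 mM GSH, 0.5 mM NADPH.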

A number with no mark means an inactive call. Inconclusive results are not listed. Active and inactive are the calls of the source. Unless noted, calls come from the whole dose curve; as a rule, active = well fitted curve in the direction sought with a large enough effect; inconclusive = small, poorly fitted or top-dose-only effect, or another doubt; inactive = no such curve, though single readings can be large; an effect the other way counts as inactive or inconclusive.

Chain of Calcium and integrin-binding protein 1 (Homo sapiens) (Q99828 whole entry, looked up): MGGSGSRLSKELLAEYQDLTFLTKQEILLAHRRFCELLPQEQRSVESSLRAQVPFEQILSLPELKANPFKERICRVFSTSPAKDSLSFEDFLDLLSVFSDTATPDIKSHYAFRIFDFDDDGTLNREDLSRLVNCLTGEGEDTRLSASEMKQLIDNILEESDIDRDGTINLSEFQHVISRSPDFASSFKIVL
Chain of Glutathione peroxidase 1 (Homo sapiens) (P07203 whole entry, looked up): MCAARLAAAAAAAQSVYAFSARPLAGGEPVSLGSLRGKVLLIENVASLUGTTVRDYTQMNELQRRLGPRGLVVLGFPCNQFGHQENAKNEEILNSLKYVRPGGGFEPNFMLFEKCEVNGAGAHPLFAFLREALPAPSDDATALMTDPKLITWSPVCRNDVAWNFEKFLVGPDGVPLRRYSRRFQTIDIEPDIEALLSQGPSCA
Chain of Cytochrome P450 2D6 (Homo sapiens) (P10635 whole entry, looked up): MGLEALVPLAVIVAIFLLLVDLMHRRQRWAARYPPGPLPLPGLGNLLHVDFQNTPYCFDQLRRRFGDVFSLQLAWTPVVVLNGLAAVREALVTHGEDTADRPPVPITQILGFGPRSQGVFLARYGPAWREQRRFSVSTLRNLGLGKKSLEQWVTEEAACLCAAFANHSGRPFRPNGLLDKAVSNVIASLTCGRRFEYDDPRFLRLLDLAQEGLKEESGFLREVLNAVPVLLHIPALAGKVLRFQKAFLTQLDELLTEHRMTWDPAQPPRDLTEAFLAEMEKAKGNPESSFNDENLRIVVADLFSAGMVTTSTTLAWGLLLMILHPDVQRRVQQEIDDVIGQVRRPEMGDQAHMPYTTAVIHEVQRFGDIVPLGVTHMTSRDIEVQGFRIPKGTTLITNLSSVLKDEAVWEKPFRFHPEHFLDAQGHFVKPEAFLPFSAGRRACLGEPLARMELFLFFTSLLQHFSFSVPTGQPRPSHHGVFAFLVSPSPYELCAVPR
Chain of Phospholipid hydroperoxide glutathione peroxidase GPX4 (Homo sapiens) (P36969 whole entry, looked up): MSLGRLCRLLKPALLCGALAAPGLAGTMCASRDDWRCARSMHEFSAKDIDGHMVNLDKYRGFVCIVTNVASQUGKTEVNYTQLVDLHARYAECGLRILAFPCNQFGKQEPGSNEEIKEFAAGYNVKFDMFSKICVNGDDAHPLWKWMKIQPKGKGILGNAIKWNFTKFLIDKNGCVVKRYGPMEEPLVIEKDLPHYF
Chain of Cytochrome P450 2C9 (Homo sapiens) (P11712 whole entry, looked up): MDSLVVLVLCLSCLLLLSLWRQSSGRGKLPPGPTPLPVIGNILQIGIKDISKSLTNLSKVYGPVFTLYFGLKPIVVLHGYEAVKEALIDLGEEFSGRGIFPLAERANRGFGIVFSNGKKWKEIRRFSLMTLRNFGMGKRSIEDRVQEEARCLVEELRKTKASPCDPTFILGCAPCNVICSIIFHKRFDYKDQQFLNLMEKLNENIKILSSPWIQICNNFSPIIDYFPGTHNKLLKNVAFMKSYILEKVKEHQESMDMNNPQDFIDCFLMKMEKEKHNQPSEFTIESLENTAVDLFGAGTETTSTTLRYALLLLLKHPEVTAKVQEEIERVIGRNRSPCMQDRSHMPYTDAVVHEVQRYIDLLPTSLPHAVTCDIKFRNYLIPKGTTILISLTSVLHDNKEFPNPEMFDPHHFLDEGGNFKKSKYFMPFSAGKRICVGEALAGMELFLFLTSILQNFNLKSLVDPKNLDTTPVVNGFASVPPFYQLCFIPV

For `COc1ccc(C(C)(C)C)cc1CN[C@H]1C2CCN(CC2)[C@H]1C(c1ccccc1)c1ccccc1`, the Potency in [1] was 18.4 µM (active); in [7], 2.68 µM (active); in [8], 26.8 µM (active); in assay [10], 6.49 µM (active); in [11], 6.49 µM (active); in the assay with HEK293, 10.3 µM (active). In the assay on HaCat, the Potency is 18.4 µM (active). Further, the Potency result in assay [2], in assay [3], in assay [6], in assay [9], in assay [13] and in [14] was “inactive” throughout. Besides, the Potency result (in assay [15]; in the assay on CAOV3; with CASKI; in the assay on HeLa; in the assay on Hek293T; in the assay with JEG-3) was “inactive” each time. For the same compound, the Potency entry in the assay with OV90, in the assay with PA-1, in the assay on SKOV3, with Tov-21-G and in the assay with Tov112D was “inactive” throughout. Also, the call in [4], in [5] and in assay [12] was inactive. In the assay with NIH3T3, the max response was -16.4%.
Regarding `NNC(=O)c1nn(Cc2ccc(Cl)cc2Cl)c2ccccc12`, the Potency entry in [1], in [2], in [3], in assay [6], in [16] and in assay [13] was “inactive” throughout. Further, the Potency result (in assay [14]; in assay [15]; with C33A; in the assay with CASKI; in the assay on Es-2; in the assay with HeLa) was “inactive” throughout. In addition, the Potency result in the assay on Hek293T, in the assay on JEG-3, in the assay on OV90 and in the assay on Tov112D was “inactive” in each case. Also, the outcome in assay [12] was inactive. For the same compound, the max response in the assay with HaCat is 3.64%; in the assay with NIH3T3, -5.07%.
`CC1=CC2/C=C(\C)CCC(O)C(O)/C=C/C(=O)C23C(=O)NC(CC(C)C)C3C1C` (configuration not stated): the Potency entry in [3], in assay [6], in [16], in assay [17], in assay [14] and in assay [15] was “inactive” throughout. In the assay on Tov-21-G, the Potency entry was “inactive”. For the same compound, the Potency in assay [10] is 2.24 µM (active); in the assay on HEK293 it was 2.82 µM (active); in the assay on NIH3T3, 7.96 µM (active); in the assay on Es-2, 10 µM (active); with Hek293T, 7.94 µM (active); with PA-1, 12.6 µM (active). In addition, the Potency in the assay with Tov112D was 10 µM (active). Further, in assay [12], the outcome was inactive.
